The values that follow come from PubChem BioAssay AID504454 (NMMLSC, 2011).

Out of some 340,000 compounds screened, about 1,400 (0.41%) were called active.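 How the source made its calls: active means response above a set limit, near 3 SD of response in nonfluorescent compounds (cut at about 42% in these data); inactive means the rest.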 For the sample, actives were picked, then their nearest neighbours and some compounds at random.

The target of the assay is Beta-2 adrenergic receptor (Homo sapiens) (UniProt P07550). The assay can be described thus: beta2AR agonists driving receptor internalization, primary screen, cell-based, FAP fluorogen, flow cytometry (AID 504454). The conditions noted are these: Am2.2-beta2AR cells, hits give high values, concentration not given here. (Flow cytometry measures light scatter and fluorescence of single cells or particles in a stream.)
Beta-2 adrenergic receptor (Homo sapiens), sequence (P07550 whole entry, looked up): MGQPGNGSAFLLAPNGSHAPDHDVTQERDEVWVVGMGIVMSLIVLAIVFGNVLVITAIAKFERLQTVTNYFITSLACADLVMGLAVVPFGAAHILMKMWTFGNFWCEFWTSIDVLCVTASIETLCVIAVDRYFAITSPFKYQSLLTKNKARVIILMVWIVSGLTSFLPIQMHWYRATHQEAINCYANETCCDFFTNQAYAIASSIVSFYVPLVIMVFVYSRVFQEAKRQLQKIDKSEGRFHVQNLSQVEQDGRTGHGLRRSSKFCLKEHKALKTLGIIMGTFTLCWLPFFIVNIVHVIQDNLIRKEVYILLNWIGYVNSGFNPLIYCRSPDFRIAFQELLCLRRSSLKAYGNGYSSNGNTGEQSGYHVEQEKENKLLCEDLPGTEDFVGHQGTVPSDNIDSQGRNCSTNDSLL
As for `CCCCN(CCCC)CCCNC(=O)CN1C(=O)COc2ccc(S(=O)(=O)N3CCC(C)CC3)cc21`, the response was 7.21% (inactive).
As for `CC(=O)c1ccc(NC(=O)c2ccc3c(Cl)c4c(nc3c2)CCCC4)cc1`, the response is 60.5% (active).
The value for `O=C(N/C(=C\c1ccc([N+](=O)[O-])cc1)C(=O)N1CCOCC1)c1cccc(Br)c1` was 3.33% (inactive); that for `Cc1ccccc1NC(=O)C(C)OC(=O)CCC(=O)N(CC(C)C)c1c(N)n(CC(C)C)c(=O)[nH]c1=O` (stereo not given) was -6.93% (inactive); that for `CCN(CC)Cc1csc2ccc(Br)cc12` was 5.63% (inactive).
As for `CC(C)c1ccc(NC(=O)[C@@H](NC(=O)N2CC(=O)Nc3ccccc32)C(C)C)cc1`, the figure is -13% (inactive); as for `Cc1cc(N2CCOCC2)nc(-c2ccc(Br)cc2)n1`, -1.94% (inactive).
As for `CCOCCCNC(=O)c1c[nH]c2cc(C)ccc2c1=O`, the figure is -5.06% (inactive); as for `O=S(=O)(NCCSc1ccccn1)c1ccc(Cl)cc1`, -2.74% (inactive); as for `CCN1CCC(O)(/C=C/c2ccc(C)cc2)C(C(=O)/C=C/c2ccc(C)cc2)C1` (stereo not given), 52.9% (active).
Turning to `O=S(=O)(c1ccccc1)c1nc(Cc2ccccc2)oc1N1CCOCC1`, the response was 6.12% (inactive).
Regarding `O=[N+]([O-])c1ccc(NC(=S)N2CCN(c3ccccn3)CC2)cc1`, the response is -2.61% (inactive).
As for `CCOC(=O)c1ccc(NC(=O)Cn2cnc3cc(C)c(C)cc32)cc1`, the figure is 9.03% (inactive); as for `CCC(c1nnc(SCC(=O)NNC(=O)c2ccccc2)n1Cc1ccccc1)N(C)C` (stereo not given), -7.18% (inactive); as for `CCCCCCSc1ccc(-c2nc3ccc(Cl)cn3c2NCc2ccccc2)cc1`, -5.85% (inactive).
The value for `COC(=O)c1ccc(Sc2ccc(F)cc2)c(N)c1` was -3.98% (inactive); that for `CCn1c(SCC(=O)NNC(=O)c2ccc(OC)cc2)nnc1C(C)C` was 76.2% (active); that for `Cc1cccc(C=CC(=O)c2ccc(Cl)cc2)c1` was 0.41% (inactive).
For `COc1ccc(N2C(=O)CC(Sc3n[nH]c(-c4ccc(C)cc4)n3)C2=O)cc1` (stereo not given), the response was 1.89% (inactive).
As for `CCCN(Cc1cc2cccc(C)c2[nH]c1=O)S(C)(=O)=O`, the figure is 9.7% (inactive).
The value for `CCN1CCC(=NNC(=O)c2ccc(C)c([N+](=O)[O-])c2)CC1` was 2.52% (inactive); that for `O=C(/C=C/c1ccc(Cl)c([N+](=O)[O-])c1)c1cccnc1` was 77.9% (active).
The value for `Cc1nnc(SCC(=O)N2c3ccccc3C(C)(c3ccc(Cl)cc3)CC2(C)C)s1` (stereo not given) was 5.93% (inactive); that for `COc1ccc(CCNC(=O)C2CCCN(S(=O)(=O)c3ccc(OC)cc3)C2)cc1` (stereo not given) was -1.09% (inactive); that for `CS(=O)(=O)N1CCN(CC(=O)NC2CCCC2)CC1` was -2.25% (inactive).
Turning to `CCOC(=O)c1c(-c2ccccc2)oc2cc(Br)c(O)cc12`, the response was -5.83% (inactive).
As for `CCCCN=C1N/C(=C\c2ccco2)C(=O)N1c1ccccc1`, the figure is 0.77% (inactive).
The value for `C#CCOCCOCCOCCNc1nc(N2CCN(C(=O)Cn3cc(CCO)nn3)CC2)nc(N2CCN(C(=O)[C@H](CCCCN)n3cc(CCCC)nn3)CC2)n1` was 0.16% (inactive); that for `CCn1c(SCC(=O)NC2CC2)nnc1-c1ccccn1` was -5.81% (inactive); that for `Cc1ccc(-c2nnc(SCC(=O)N/N=C/c3cccs3)n2-c2ccc(C)cc2)cc1` was -11.9% (inactive).
With `CN/C(=C\[N+](=O)[O-])NCCSCc1csc(CN(C)C)n1`, the response is -4.88% (inactive).
The value for `O=[N+]([O-])/C=C/c1ccc2c(ccn2Cc2ccccc2)c1` was 48.2% (active); that for `COC(=O)c1ccc(C23CC4(C2)[C@H](CN(Cc2cccnc2)[C@@H]4c2ccccc2)C3c2ccc(Cl)nc2)cc1` (stereo not given in full) was 5.54% (inactive).
As for `NC(=O)C1CCN(C(=O)/C(=C/c2ccco2)NC(=O)c2ccccc2)CC1`, the figure is 1.8% (inactive).
On to `COc1ccccc1NC(=O)Nc1nc(CC(=O)Nc2ccccc2F)cs1`, for which the response was 1.09% (inactive).
As for `CC(C)(C)OC(=O)CNC(=O)c1[nH]cnc1C(=O)N[C@@H](Cc1ccccc1)C(=O)OCc1ccccc1`, the figure is 10.2% (inactive).
Consider `O=C(Nc1ccc(C(=O)NCc2ccccc2Cl)cc1)C1=CSCCO1`, for which the response was -0.39% (inactive).
The value for `CCCCN(C(=O)c1ccc(OC(F)(F)F)cc1)c1c(N)n(CCC)c(=O)[nH]c1=O` was 7.36% (inactive); that for `COc1ccc(NC(=O)CN(C)C(=O)c2cccc(S(=O)(=O)N3CCN(c4ccccc4)CC3)c2)cc1` was 6.13% (inactive); that for `c1ccc(CSc2ncnc3c2sc2nc(N4CCOCC4)c4c(c23)CCCC4)cc1` was 10.1% (inactive).
The value for `CCCOc1ccc(C(=O)C(CCC(CNCC)C(=O)c2ccc(OCCC)cc2)CNCC)cc1` (stereo not given) was 46.1% (active); that for `NC(N)=Nc1nc(-c2ccccc2)c2cc(Cl)ccc2n1` was 8.97% (inactive).
As for `Cc1ccc(NC(=O)COC(=O)C2C3CC4OC(=O)C2C4C3)cc1Cl` (stereo not given), the figure is 5.53% (inactive).
Consider `CC(C)OC(=O)CN1C(=O)C(=O)c2ccccc21`, for which the response is 7.48% (inactive).
The value for `Cc1nc2ccccc2c(C(=O)O)c1-c1ccccn1` was 5.02% (inactive).
As for `CC1(C)C=Cc2c(ccc3c2OC[C@@H](c2ccc(O)cc2O)C3)O1`, the figure is 45% (active).
With `O=C(Nc1ccc(N2CCOCC2)cc1)c1ccc(-c2ccccc2[N+](=O)[O-])o1`, the response is 15.6% (inactive).
The value for `Cc1snc(SCc2c(F)cccc2Cl)c1C#N` was -7.91% (inactive); that for `O=C(NC1=CC(=O)c2ccccc2C1=O)c1ccccc1` was 84% (active); that for `C/C(CC1CC(C)(C)OC1=O)=N/Nc1nc(-c2ccccc2)cs1` (stereo not given) was 4.49% (inactive).
As for `Cc1nnc(SCC(=O)N/N=C/c2cn(-c3ccccc3)nc2-c2ccc(F)cc2)n1-c1ccccc1`, the figure is 54.1% (active); as for `Cc1nc(-c2ccc(Cl)cc2)sc1C1(C)CC(c2ccc(Br)cc2)=NO1` (stereo not given), -4.06% (inactive); as for `COC(=O)c1ccc(OCC(=O)NC(C)(C)C)cc1`, 6.76% (inactive).
For `Cc1nc2ccccc2nc(C)c1=NOCc1ccc(Cl)cc1Cl`, the response is -2.95% (inactive).
As for `Clc1ccc2nc(-c3ccccc3)nc(C(Cl)Cl)c2c1`, the figure is 50% (active); as for `COc1cccc2[nH]c(C(=O)NCCc3ccccc3)cc12`, 1.88% (inactive).
As for `COc1ccc(-n2c(=O)[nH]c3cc(C(=O)NCCc4ccc(OC)c(OC)c4)ccc3c2=O)c(OC)c1`, the figure is 2.93% (inactive); as for `CCC(C)(C)NC(=O)CN(C(=O)C(=O)Nc1ccc2c(c1)OCCO2)C(C)(C)CC`, 0.65% (inactive); as for `COCCCn1c(SCc2cccc(OC)c2)nc2cc(OC)c(OC)cc2c1=N`, 7.49% (inactive).
The value for `Cn1c(=S)sc2ccc3ccccc3c21` was 59.5% (active).
On to `O=c1[nH]c(=S)[nH]c(O)c1/C=C1\C=Nc2ccccc21`, for which the response is 57.7% (active).
Take `C#CCOCCOCCOCCNc1nc(N2CCN(C(=O)C([C@@H](C)O)n3cc([C@@H](N)CCCCN)nn3)CC2)nc(N2CCN(C(=O)[C@H](CCCCN)n3cc(CN)nn3)CC2)n1` (stereo not given in full): the response is 1.85% (inactive).
The value for `O=C(/C=C/Sc1ncn[nH]1)c1ccc(Cl)cc1` was 78.1% (active); that for `CCN(CC)C(=O)CSc1nnc(CNc2ccc(F)cc2)n1Cc1ccco1` was -1.42% (inactive).
The value for `O=C(Nc1ccc(Br)cc1)C1CCC(=O)N1Cc1ccccc1Cl` (stereo not given) was -2.28% (inactive).
